Screens: PubChem, National Center for Advancing Translational Sciences (NCATS)
Pf growth 96h: inhibits malaria parasite growth, 96 h; P. falciparum luciferase reporter growth, 96 h; Potency, µM (series often up to 28.7 µM), usual class: inhibitors; hit rate 6.9% among 320,000; AID 504834
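Cell-based qHTS: luciferase-tagged P. falciparum in erythrocytes (2% hematocrit, 0.05% parasitemia final) incubated with compounds for 96 hours, 37 C, 5% CO2; luciferase detection reagent then added and luminescence measured.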
AMA1-RON2 inh: inhibitors of Plasmodium falciparum AMA1-RON2 interaction | AlphaScreen AMA1-biotinylated RON2 peptide binding | Potency, µM (highest dose often 58.2 µM), most hits filed as inhibitors | hit rate 0.2% among 360,000 | AID 720542; also: nearly all actives have a fitted effect of over 45% in size
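AMA1 (3D7) with his tag at 25 nM final met compounds first, then biotinylated RON2 peptide at 25 nM; detection used donor plus acceptor beads, 10 µg/mL apiece, read by AlphaScreen after 30 min at room temperature.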
Shiga inhibitor: inhibitors of Shiga toxin in Vero cells; hit rate 9.2% among 290,000; AID 2315; inhibition, % at 38.7 µM; Vero cells, Shiga toxin protein synthesis inhibition reporter; in the data active = inhibition mostly above about 28%, no sharp cut-off; inactive = mostly below about 43%
SARS PLP yeast: blocks SARS-CoV papain-like protease in a yeast assay; AID 485353; S. cerevisiae expressing SARS-CoV PLpro, growth rescue; hit rate 0.19% among 330,000; Potency, µM (series often up to 32.9 µM), actives largely listed as activators; calls by dose curve; also: nearly all actives have a fitted effect of over 55% in size
Cycloheximide cs: affects cycloheximide protein synthesis inhibition readout, counter-screen; max response, %; hit rate 12% among 300,000; cell reporter, cycloheximide protein synthesis inhibition counterscreen; in the data active = max response mostly above about 13%, no sharp cut-off; inactive = mostly below about 14%; also: read at 38.3 µM for the half of the compounds with a filed dose
Pf growth 48h: P. falciparum growth inhibition at 48 hours (one generation); P. falciparum luciferase growth in erythrocytes, 48 h; Potency, µM (series often up to 28.7 µM), most hits filed as inhibitors; hit rate 5.9% among 310,000; AID 504832
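Cell-based growth assay: transgenic P. falciparum expressing firefly luciferase, cultured in red cells within RPMI 1640 containing 0.5% w/v Albumax, 24 mM bicarbonate and gentamycin. A drop in luciferase activity indicates inhibition.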
Large screens that a line does not name were inactive. Compounds with a hit are over-represented: about 19% of the library has one in this group of screens. Unless noted, calls follow the shape of the dose curve; as a rule, active = well fitted curve in the direction sought with a large enough effect; inconclusive = small, poorly fitted or top-dose-only effect, or another doubt; inactive = no such curve, though single readings can be large; an effect the other way counts as inactive or inconclusive.

CC(C)N(Cc1ccc(F)cc1)C(=O)c1cc2ccccc2oc1=O	Shiga inhibitor 55, Cycloheximide cs 43 (no result: AMA1-RON2 inh)
Clc1cccc2c1CCN(Cc1nc(-c3cnccn3)no1)C2	Pf growth 96h inconclusive, Pf growth 48h inconclusive
CC(C)(CO)NC(=O)CC1C(=O)NCCN1Cc1ccc(-c2ccccc2)cc1 (stereo unspecified)	Pf growth 96h inconclusive, Pf growth 48h inconclusive
COc1ccc(Nc2nc(NC(C)(C)C)nc(N3CCCC3)n2)c(OC)c1	Pf growth 96h 4.65µM, AMA1-RON2 inh inconclusive (no result: Pf growth 48h)
CN(C)S(=O)(=O)N1CCC(Oc2ccc(C(=O)NCC(C)(C)CO)cc2)CC1	Pf growth 96h 1.7µM
Oc1c(C2=NCCNC(C(F)(F)F)=C2)ccc2ccccc12	AMA1-RON2 inh inconclusive, Shiga inhibitor 70, Cycloheximide cs 38
O=C(Cc1cccc([N+](=O)[O-])c1)Nc1ccc(C(=O)N2CCOCC2)cc1	none (no result: Pf growth 96h, Shiga inhibitor, Cycloheximide cs, Pf growth 48h)
O=C(NCC1CCCO1)c1ccccc1-c1nc(-c2ccccc2)no1 (stereo unspecified)	Shiga inhibitor 112, Cycloheximide cs 35
O=C(COC(=O)COc1ccc(Cl)cc1Br)NC1CCCCCC1	none (no result: Shiga inhibitor, Cycloheximide cs)
O=C(Nc1cccc(C(=O)N2CCOCC2)c1)NC1CCCCC1	none
Cc1cc(NC(=O)/C=C/C(=O)N(CC(=O)NC2CCCC2)c2cccc3ccccc23)no1	Pf growth 48h 10.4µM
CC(C)(C)N1CC(c2nc3ccccc3n2Cc2ccc(Cl)cc2)CC1=O (stereo unspecified)	Pf growth 48h inconclusive (no result: Pf growth 96h)
O=C(Nc1ccc2ccccc2c1)c1cccc2ccccc12	none (no result: Pf growth 96h, Shiga inhibitor, SARS PLP yeast, Cycloheximide cs, Pf growth 48h)
Cc1csc2c(N3CCC(C(=O)O)CC3)ncnc12	none
O=C(c1ccccn1)N1CCN(c2cccc(C(F)(F)F)c2)CC1	none
COc1ccc(C(c2nnnn2Cc2cccs2)N2CCN(c3ccccc3F)CC2)cc1OC (stereo unspecified)	Pf growth 48h 2.3µM (no result: Pf growth 96h)
CC1(C)C(N(O)C(=O)Nc2ccc(Cl)cc2)N(c2ccc(Cl)cc2)C(=O)N1CC(=O)NN (stereo unspecified)	Pf growth 96h 10µM (no result: Pf growth 48h)
CC(C)NC(=O)c1cc(-n2cnnc2)ccc1Cl	none (no result: Pf growth 48h)
COc1ccc(C(=O)NC(=S)Nc2ccc(N3CCCC3)cc2)cc1	Cycloheximide cs 16
CC1(C)CC(=O)C2=C(C1)Nc1cc3c(cc1C2c1ccc(F)cc1)OCO3 (stereo unspecified)	Pf growth 96h 5.2µM, Pf growth 48h inconclusive
CCC(=O)OCC(=O)Nc1ccc2c(c1)OCO2	none
CCOc1ccc(CCNC(=O)c2cccc(S(=O)(=O)N3CCCC3)c2)cc1OCC	Pf growth 96h inconclusive, Pf growth 48h 11.7µM (no result: Shiga inhibitor, Cycloheximide cs)
COc1ccc(CCN2C(=NC(=O)C(C)C)SC3CS(=O)(=O)CC32)cc1OC (stereo unspecified)	none
CCCN1C(=O)c2cc(C(=O)NC3CCCCCC3)ccc2C1O (stereo unspecified)	Pf growth 96h inconclusive, Shiga inhibitor 41.4, Cycloheximide cs 34.1
Cn1c(COc2ccccc2)nnc1SCC(=O)Nc1ccc(S(N)(=O)=O)cc1	Pf growth 96h inconclusive (no result: Pf growth 48h)
Cc1ccc(NC(=O)CCNC(=O)c2ccc(Cl)cc2)nc1	Shiga inhibitor 73.6, Cycloheximide cs 40.9
Fc1ccc(CNCCc2ccccc2)cc1	none
O=C(O)/C=C/c1ccc(S(=O)(=O)N2CCN(CCN3C(=O)C4C5C=CC(C5)C4C3=O)CC2)cc1 (stereo unspecified)	Pf growth 96h 1.9µM, Pf growth 48h inconclusive
Cc1nnc(SCC(=O)c2cc(C)n(-c3c(C)n(C)n(-c4ccccc4)c3=O)c2C)s1	none
Cn1c(CC(=O)Nc2ccccc2C(F)(F)F)c(Sc2ccccc2)c2ccccc21	Pf growth 48h 15µM
c1ccc(CCNc2ncnc3c2cnn3-c2ccccc2)cc1	Shiga inhibitor 66.4, Cycloheximide cs 43.9
Nc1c(Cl)ncnc1N/N=C/c1cccc(O)c1	Shiga inhibitor 50, Cycloheximide cs 26
COc1ccc(CNc2nc(-c3ccccc3)nn2C(=O)c2cccs2)cc1	none (no result: Pf growth 48h)
